The source made the active and inactive calls.
Columns and labels:
[1] = E. coli DRC41 culture turbidity changes, primary screen, E. coli filamentation inducer project, strain DRC41, OD650, 48 h (AID 1152);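 also: E. coli MC1000 strain DRC41 lacking acrAB efflux pump and sulA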; conditions: E. coli DRC41 (acrAB sulA), higher = more signal, called active from +8 up or from −8 down
[2] = small-molecule binders of probe aLefty1, primary screen, biochemical, small-molecule microarray, 635/667 nm fluorescence (AID 1153); conditions: higher = more signal;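 also: score merges spot fluorescence with signal-to-noise ratio from the scanned slide images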
[3] = PSAC antagonists in infected red cells, primary screen, cell-based, P. falciparum Indochina, OD700, 1 h (AID 1154); conditions: P. falciparum Indochina infected RBC osmotic lysis, higher = more signal, called active from +8 up or from −8 down
[4] = PSAC antagonists in infected red cells, primary screen, cell-based, P. falciparum Indochina, OD700, 2 h (AID 1155);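 also: lysis reports solute entry through the parasite surface anion channel PSAC; channel blockers reduce lysis of infected cells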; conditions: P. falciparum Indochina infected erythrocytes, osmotic lysis OD700; higher = more signal, called active from +8 up or from −8 down
[5] = osmotic lysis modulators in infected erythrocytes, primary screen, PSAC antagonist project, cell-based, P. falciparum Indochina, OD700, 3 h (AID 1156); conditions: higher = more signal, called active from +8 up or from −8 down
[6] = PSAC antagonists in infected red cells, primary screen, cell-based, P. falciparum Indochina, OD700, 18 h (AID 1157); conditions: P. falciparum Indochina infected erythrocytes, osmotic lysis OD700, 18 h; higher = more signal, called active from +8 up or from −8 down
[7] = modulators of S6 phosphorylation in cells, primary screen, cell-based, A549, cytoblot, luminescence, serum-stimulated (AID 1158); conditions: A549 phospho-S6 cytoblot, 5 h, higher = more signal;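 also: serum-stimulated A549 lung adenocarcinoma cells; signal is phosphorylated S6 detected by cytoblot immunostaining with HRP secondary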
[8] = target: NADPH oxidase 2 (Homo sapiens) (UniProt P04839); assay: NOX2-dependent H2O2 signal modulators, primary screen, NOX inhibitor project, cell-based, HEK293-NOX2, PMA-stimulated, Amplex Red fluorescence (AID 1159); conditions: 45 min, higher = more signal, called active from +8 up or from −8 down; also: test concentration not given here
[9] = target: NADPH oxidase 4 (Homo sapiens) (UniProt Q9NPH5); assay: NOX4-dependent H2O2 signal modulators, primary screen, NOX inhibitor project, cell-based, HEK293-NOX4, tetracycline-induced, Amplex Red fluorescence (AID 1160); conditions: 45 min, higher = more signal, called active from +8 up or from −8 down
[10] = target: NADPH oxidase 5 (Homo sapiens) (UniProt Q96PH1); assay: NOX5-dependent H2O2 signal modulators, primary screen, NOX inhibitor project, cell-based, HEK293-NOX5, Amplex Red fluorescence (AID 1161); conditions: HEK293-NOX5, ionomycin, 45 min, higher = more signal
[11] = A549 cell viability effects, profiling panel, calcein-AM fluorescence, 48 h, basal (AID 1162); conditions: higher = more signal; also: test concentration not given here
[12] = adipocyte viability effects, profiling panel, cell-based, 3T3-L1 adipocytes, calcein-AM fluorescence, 48 h, basal (AID 1163); conditions: 3T3-L1 adipocytes viability, higher = more signal; also: test concentration not given here
[13] = HepG2 cell viability effects, profiling panel, calcein-AM fluorescence, 48 h, basal (AID 1164); conditions: higher = more signal; also: test concentration not given here
[14] = MM1S cell viability effects, profiling panel, calcein-AM fluorescence, 48 h, basal (AID 1165); conditions: higher = more signal;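 also: viability of MM1S multiple myeloma cells under basal unstimulated conditions; test concentration not given here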
[15] = basal RPMI8226 viability, no added stimulus, profiling panel, cell-based, calcein-AM fluorescence, 48 h, PK04 Diversity Set (AID 1166); conditions: RPMI8226 myeloma viability, higher = more signal;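 also: cells grown under basal conditions without added stimulus; test concentration not given here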
[16] = basal HepG2 mitochondrial membrane potential changes, profiling panel, cell-based, JC-1 fluorescence, 24 h, 100 nL compound (AID 1167); conditions: higher = more signal; also: test concentration not given here
[17] = basal 3T3-L1 adipocyte mitochondrial potential changes, profiling panel, cell-based, JC-1 fluorescence, 3T3-L1 adipocytes, 24 h, 100 nL compound (AID 1168); conditions: JC-1 mitochondrial fluorescence, higher = more signal, called active from +8 up or from −8 down; also: test concentration not given here
[18] = basal RPMI8226 mitochondrial membrane potential changes, profiling panel, cell-based, JC-1 fluorescence, 24 h, 100 nL compound (AID 1169); conditions: RPMI8226 myeloma, JC-1 mitochondrial potential fluorescence, higher = more signal; also: test concentration not given here
[19] = basal MM1S mitochondrial membrane potential changes, profiling panel, cell-based, JC-1 fluorescence, 24 h, 100 nL compound (AID 1170); conditions: higher = more signal; also: test concentration not given here
[20] = A549 lung cancer cell viability effects, profiling panel, resazurin fluorescence, 24 h, PK04 Diversity Set (AID 1171); conditions: higher = more signal, called active from +8 up or from −8 down; also: test concentration not given here

Chain of NADPH oxidase 5 (Homo sapiens) (Q96PH1 whole entry, looked up): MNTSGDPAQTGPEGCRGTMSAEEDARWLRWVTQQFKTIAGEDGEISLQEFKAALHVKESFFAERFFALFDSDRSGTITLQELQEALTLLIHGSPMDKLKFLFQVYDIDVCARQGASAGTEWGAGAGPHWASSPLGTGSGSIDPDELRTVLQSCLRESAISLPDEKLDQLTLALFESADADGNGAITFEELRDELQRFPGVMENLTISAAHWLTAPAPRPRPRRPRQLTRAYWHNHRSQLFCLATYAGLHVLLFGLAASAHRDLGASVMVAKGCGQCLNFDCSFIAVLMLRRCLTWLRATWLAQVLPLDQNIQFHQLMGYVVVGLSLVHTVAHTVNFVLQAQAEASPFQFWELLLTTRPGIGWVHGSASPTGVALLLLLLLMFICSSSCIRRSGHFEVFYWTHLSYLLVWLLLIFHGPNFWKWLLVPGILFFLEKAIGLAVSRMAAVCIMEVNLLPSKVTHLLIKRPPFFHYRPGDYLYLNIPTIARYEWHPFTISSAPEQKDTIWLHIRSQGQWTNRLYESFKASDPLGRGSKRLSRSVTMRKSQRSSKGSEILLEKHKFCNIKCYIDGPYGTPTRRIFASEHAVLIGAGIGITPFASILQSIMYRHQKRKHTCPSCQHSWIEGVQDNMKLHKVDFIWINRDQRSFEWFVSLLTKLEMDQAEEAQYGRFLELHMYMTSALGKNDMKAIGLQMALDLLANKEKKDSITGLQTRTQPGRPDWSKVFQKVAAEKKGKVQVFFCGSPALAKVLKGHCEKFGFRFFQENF
Chain of NADPH oxidase 2 (Homo sapiens) (P04839 whole entry, looked up): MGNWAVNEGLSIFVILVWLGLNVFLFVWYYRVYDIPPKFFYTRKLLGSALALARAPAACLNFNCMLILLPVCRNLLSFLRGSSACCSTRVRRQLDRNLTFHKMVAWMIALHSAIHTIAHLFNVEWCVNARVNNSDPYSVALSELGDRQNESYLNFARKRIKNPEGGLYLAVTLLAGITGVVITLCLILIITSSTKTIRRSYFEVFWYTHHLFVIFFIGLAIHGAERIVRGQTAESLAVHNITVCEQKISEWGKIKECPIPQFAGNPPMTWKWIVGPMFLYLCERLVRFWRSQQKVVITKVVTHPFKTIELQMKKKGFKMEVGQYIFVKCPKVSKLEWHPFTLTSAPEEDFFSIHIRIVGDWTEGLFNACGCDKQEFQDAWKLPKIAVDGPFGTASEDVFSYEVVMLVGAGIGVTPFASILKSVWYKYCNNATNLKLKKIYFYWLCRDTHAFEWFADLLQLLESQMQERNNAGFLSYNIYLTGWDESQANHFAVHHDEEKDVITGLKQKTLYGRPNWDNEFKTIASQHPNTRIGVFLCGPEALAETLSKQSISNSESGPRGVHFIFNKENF
Chain of NADPH oxidase 4 (Homo sapiens) (Q9NPH5 whole entry, looked up): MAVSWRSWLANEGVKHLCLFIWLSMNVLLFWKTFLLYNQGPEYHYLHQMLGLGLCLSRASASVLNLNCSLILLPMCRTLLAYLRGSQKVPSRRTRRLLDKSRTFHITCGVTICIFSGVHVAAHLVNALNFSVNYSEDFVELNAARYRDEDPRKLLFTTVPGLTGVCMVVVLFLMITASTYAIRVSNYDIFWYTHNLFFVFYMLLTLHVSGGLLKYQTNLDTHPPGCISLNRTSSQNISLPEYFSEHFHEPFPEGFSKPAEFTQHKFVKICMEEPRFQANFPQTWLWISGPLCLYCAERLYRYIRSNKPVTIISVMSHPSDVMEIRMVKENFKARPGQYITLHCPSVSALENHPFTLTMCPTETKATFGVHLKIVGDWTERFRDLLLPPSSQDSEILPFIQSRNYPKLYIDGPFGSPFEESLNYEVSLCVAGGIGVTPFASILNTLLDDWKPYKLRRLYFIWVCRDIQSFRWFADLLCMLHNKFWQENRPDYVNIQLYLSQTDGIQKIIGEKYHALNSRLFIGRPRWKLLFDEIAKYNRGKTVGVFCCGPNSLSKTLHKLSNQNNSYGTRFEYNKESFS

Row | Compound | z-score [1] | composite z-score [2] | z-score [3] | z-score [4] | z-score [5] | z-score [6] | z-score [7] | z-score [8] | z-score [9] | z-score [10] | z-score [11] | z-score [12] | z-score [13] | z-score [14] | z-score [15] | z-score [16] | z-score [17] | z-score [18] | z-score [19] | z-score [20]
1 | COc1cccc([C@H]2Oc3ccc(OC)cc3C(=NO[C@H](C)c3cn([C@@H]4COC[C@H]4O)nn3)[C@@H]2O)c1 | -1.79 (inactive) | -0.235 | 0.162 (inactive) | -1.17 (inactive) | 1.91 (inactive) | -1.69 (inactive) | 0.444 | -0.683 (inactive) | -0.721 (inactive) | -3.94 | -1.3 | 0.67 | -0.428 | -0.717 | -0.786 | -0.832 | 0.839 (inactive) | 0.161 | -0.761 | -0.481 (inactive)
2 | CO[C@H]1O[C@H](CO)[C@@H](OC(=O)Nc2ccc3c(c2)OCO3)[C@H](OC(=O)Nc2ccccc2-c2ccccc2)[C@@H]1OC(=O)Nc1ccccc1-c1ccccc1 | 0.181 (inactive) | 0.298 | 2.44 (inactive) | 1.7 (inactive) | 0.433 (inactive) | 1.14 (inactive) | -0.0879 | 2.75 (inactive) | -0.0563 (inactive) | -0.303 | -0.89 | -0.0426 | -0.251 | -0.624 | -0.775 | -0.121 | 1.34 (inactive) | -1.11 | 0.481 | -1 (inactive)
3 | CC(C)CON=C1[C@H]2CCn3c(=O)n(-c4ccccc4)c(=O)n3[C@H]2[C@H](O)[C@@H]2O[C@H]12 | 0.424 (inactive) | -0.105 | 0.175 (inactive) | -0.2 (inactive) | 0.0794 (inactive) | 0.0344 (inactive) | 0.0305 | -5.13 (inactive) | 0.018 (inactive) | 0.407 | -0.464 | 0.322 | 0.332 | 0.456 | -1.2 | -0.174 | -0.0969 (inactive) | -0.385 | -0.209 | -0.829 (inactive)
4 | N#Cc1ccc(NN2C(C(O)c3cccc4ccccc34)C=CC3C(=O)N(c4ccccc4)C(=O)C32)cc1 (stereo not given) | -0.499 (inactive) | 0.696 | 12.6 (active) | 2.68 (inactive) | 1.33 (inactive) | 1.44 (inactive) | -0.067 | -1.58 (inactive) | -3.65 (inactive) | -3.57 | -0.762 | -0.506 | 1.52 | 0.0966 | 0.224 | -0.452 | 0.226 (inactive) | -0.312 | -0.0109 | 0.325 (inactive)
5 | COCCOC(=O)N1C(=O)[C@@]2(c3cc(C#CCNC(N)=O)ccc31)[C@H](c1ccc(O)cc1)N1[C@H](c3ccccc3)[C@H](c3ccccc3)OC(=O)[C@H]1[C@@H]2C(=O)N1CCCCCCC1 | 0.455 (inactive) | -0.0779 | 1.04 (inactive) | 0.656 (inactive) | -0.0303 (inactive) | 0.411 (inactive) | 0.0352 | 1.49 (inactive) | -1.04 (inactive) | 1.48 | -0.55 | 0.012 | -0.49 | -0.441 | 0.0294 | -1.85 | -0.731 (inactive) | 0.399 | 0.298 | 0.215 (inactive)
6 | C[N+](C)(C)CCCCCCNC(=O)[C@@H]1C[C@@H]2C(=O)N3CCC[C@H]3C(=O)N2[C@@H]1c1cccc(OCCO)c1 | 0.733 (inactive) | 0.388 | 5.3 (inactive) | 0.679 (inactive) | 1.45 (inactive) | 0.277 (inactive) | 0.0239 | 0.15 (inactive) | 0.982 (inactive) | 1.49 | -0.465 | -0.0317 | -1.92 | 0.826 | 0.844 | -1.08 | 0.217 (inactive) | -0.00411 | -1.03 | 1.12 (inactive)
7 | O=C1NC(=O)C2C1C=CC(C(O)Cc1ccccc1)N2Nc1ccccn1 (stereo not given) | 0.79 (inactive) | 0.165 | 0.541 (inactive) | -0.67 (inactive) | -0.255 (inactive) | -0.422 (inactive) | 0.91 | -1.58 (inactive) | -2.54 (inactive) | -1.8 | 0.379 | -0.949 | 1.16 | -0.171 | -0.87 | 0.0266 | 0.272 (inactive) | 0.477 | -0.684 | -1.22 (inactive)
8 | CC1(C)OCC(C(O)C2=CCCCC2=O)CO1 (stereo not given) | -3.47 (inactive) | 0.138 | 0.0704 (inactive) | 0.137 (inactive) | 0.864 (inactive) | 0.348 (inactive) | 0.315 | 0.362 (inactive) | -0.247 (inactive) | 1.07 | -0.423 | 1.76 | 0.588 | -0.402 | -0.999 | 1.28 | -0.0827 (inactive) | -0.606 | 0.724 | -0.939 (inactive)
9 | Cc1ccc(S(=O)(=O)N[C@@H]2COC(=O)[C@H](C)COC(=O)CC=C[C@H]2C)cc1 | -0.786 (inactive) | -0.0493 | 0.345 (inactive) | 0.408 (inactive) | 0.563 (inactive) | -0.0893 (inactive) | -0.648 | -0.108 (inactive) | 0.174 (inactive) | 0.343 | 0.449 | 0.518 | 0.53 | 0.228 | 0.274 | 0.539 | -0.0933 (inactive) | 1.06 | 0.34 | 0.317 (inactive)

Reference: PubChem BioAssay
